PubChem BioAssay (Tox21)
Records with an inconclusive call do not appear. Where a call stands in place of a potency, no number is given. Activity calls are given as the source filed them. Calls come from the whole dose curve; as a rule, active = well fitted cell-killing curve with a large enough effect in the repeat runs (not every such curve was filed as active); inconclusive = weak or mixed curves, or effect the other way; inactive = no such curve, though single readings can be large or run the other way.

Experiment: qHTS assay to identify small molecule antagonists of the farnesoid-X-receptor (FXR) signaling pathway - cell viability counter screen (AID 743221); note: nearly all actives have a fitted effect of over 50% in size
Conditions: FXR-bla HEK293T viability, CellTiter-Glo luminescence, 16 h; series mostly up to 62.6 µM
Outline: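 Cytotoxicity is taken from ATP luminescence (CellTiter-Glo, 30 min, room temperature) in FXR-bla HEK 293T cells previously incubated 16 h at 37 C with compound and chenodeoxycholic acid at 50 uM final.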

Row | Compound | Potency
1 | C=C(C)C(=O)O[C@H]1C[C@@H]2CC[C@@]1(C)C2(C)C | inactive
2 | O=S1(=O)CC=CC1 | inactive
3 | Oc1cccc2ccccc12 | inactive
4 | CC(=O)c1ccccc1 | inactive
5 | C=C(C)C(=O)OCCOCCOCCOC(=O)C(=C)C | inactive
6 | O=C(O)CCCCCCCCCCC(=O)O | inactive
7 | O=c1[nH]c(=O)n([C@H]2CCCO2)cc1F | inactive
8 | CC(C)c1ccc(S(=O)(=O)O)cc1 | inactive
9 | O=[N+]([O-])c1ccc(/C=C/c2ccc([N+](=O)[O-])cc2S(=O)(=O)O)c(S(=O)(=O)O)c1 | inactive
10 | O=C=NCCCCCCN=C=O | inactive
11 | OCc1cccnc1 | inactive
12 | COc1ccc2cc([C@H](C)C(=O)O)ccc2c1 | inactive
13 | C[Si](O[Si](C)(C)C)O[Si](C)(C)C | inactive
14 | C/C=C1/CC2C=CC1C2 (stereo not given) | inactive
15 | CC1CCC2CC1C2(C)C (stereo not given) | inactive
16 | O=C(CC(C(=O)OC1CCCCC1)S(=O)(=O)O)OC1CCCCC1 (stereo not given) | inactive
17 | C[C@H]1C[C@H]2[C@@H]3CCC4=CC(=O)C=C[C@]4(C)[C@@]3(F)[C@@H](O)C[C@]2(C)[C@@]1(O)C(=O)CO | inactive
18 | c1ccc2c(c1)ccc1ccccc12 | inactive
19 | CCN(CC)CCCC(C)Nc1ccnc2cc(Cl)ccc12 (stereo not given) | inactive
20 | CCCCCC/C(C=O)=C\c1ccccc1 | inactive
21 | C=C(C)C(=O)Nc1ccc(Cl)c(Cl)c1 | inactive
22 | CCCCC(CC)COC(=O)C(C#N)=C(c1ccccc1)c1ccccc1 (stereo not given) | inactive
23 | CCCCCCCCCCCCOCCO | inactive
24 | OCCOCCOCCO | inactive
25 | CN(C)CCCN | inactive
